Measurements published in PubChem BioAssay.
A number with no mark means an inactive call. Activity calls are given as the source filed them.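 The calls were made as follows: active = inhibition above the hit cutoff set in the earlier primary screen (cut at about 27% in these data); inactive = the rest.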

molecular target: Protein phosphatase methylesterase 1 (Homo sapiens) (UniProt Q9Y570); test: human PME-1 methylesterase inhibition confirmation – biochemical, fluorescence polarization, FP-Rh probe, triplicate (AID 2171); conditions: recombinant PME-1, FP-Rh probe fluorescence polarization; at 5.9 µM; hits give high values;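 also: 0% = enzyme with DMSO and 100% = wells lacking PME-1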
Sequence (Q9Y570 whole entry, looked up): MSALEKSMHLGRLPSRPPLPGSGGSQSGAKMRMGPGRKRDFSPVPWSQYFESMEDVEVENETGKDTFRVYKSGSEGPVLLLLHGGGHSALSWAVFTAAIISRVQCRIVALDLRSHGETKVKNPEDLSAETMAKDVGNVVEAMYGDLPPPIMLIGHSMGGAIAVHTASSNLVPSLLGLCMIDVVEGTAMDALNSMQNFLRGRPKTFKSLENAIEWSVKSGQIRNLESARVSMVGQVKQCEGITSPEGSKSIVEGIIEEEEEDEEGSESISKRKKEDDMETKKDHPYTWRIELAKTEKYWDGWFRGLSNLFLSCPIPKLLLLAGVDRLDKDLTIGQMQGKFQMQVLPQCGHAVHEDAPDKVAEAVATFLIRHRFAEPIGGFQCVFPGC

| Structure (SMILES) | inhibition |
| --- | --- |
| Cc1[nH]c2ccccc2c1CCNC(=O)c1ccc2c(c1[N+](=O)[O-])C(=O)c1ccccc1C2=O | 30.9% (active) |
| CCN1C(=O)/C(=C2/Sc3ccccc3N2CC)S/C1=N\c1ncn[nH]1 | 42.6% (active) |
| Cc1nc(S/C(=C/c2ccc(-c3cc(Cl)ccc3C)o2)C(=O)O)n[nH]1 | 26.7% (active) |
| Nc1c(C(=O)Nc2ccc(F)cc2)sc2nc(-c3ccco3)ccc12 | 49.6% (active) |
| Cc1ccc(Nc2c([N+](=O)[O-])ccc3c2=NC2(CCCCC2)N=3)cc1 | 44.3% (active) |
| COc1cc2c(cc1NC(=O)c1cccnc1)oc1ccccc12 | 25.8% |
| CNS(=O)(=O)c1cc(C(=O)OCC(=O)NC2CCCc3ccccc32)ccc1Cl (stereo not given) | 24.4% |
| COc1cc(N/N=C(\C)c2ccc(O)c(C)c2)nc(-c2ccccc2)n1 | 27.3% (active) |
| Cc1ccc(-n2c(O)c(/C=N/Nc3ccc(S(=O)(=O)N4CCOCC4)cc3[N+](=O)[O-])c3ccccc3c2=O)c(C)c1 | 37.9% (active) |
| COc1ccc(N=Nc2nc(-c3ccccc3)c(-c3ccccc3)[nH]2)cc1 | 10.8% |
| COc1ccc(O)c(-c2cc(-c3cccc(Br)c3)n[nH]2)c1 | 23.7% |
| COc1ccc2c(c1)cc(C(=O)N/N=C/c1c(O)c(C(=O)O)cc3ccccc13)n2C | 30% (active) |
| Cc1cc(-c2ccccc2)nc(N/N=C/c2ccc(O)cc2O)n1 | 70.4% (active) |
| Nc1ccc(N2CCCCC2)c2nonc12 | 11.3% |
| Cn1c(=O)c(Nc2ccc(O)cc2)c2c3c(cccc31)C(=O)c1ccccc1-2 | 36% (active) |
